These results are taken from PubChem BioAssay (EPA / NIEHS).

Molecules are shown by their SMILES. Inconclusive results are not listed. Calls of active or inactive are those of the source. Rule for the calls: active = hit-call score of the fitted dose curve at least 0.9, where 1 is the maximum; inconclusive = response in the unintended direction; inactive = score below 0.9.

Chain of Luciferin 4-monooxygenase (Photinus pyralis) (P08659 whole entry, looked up): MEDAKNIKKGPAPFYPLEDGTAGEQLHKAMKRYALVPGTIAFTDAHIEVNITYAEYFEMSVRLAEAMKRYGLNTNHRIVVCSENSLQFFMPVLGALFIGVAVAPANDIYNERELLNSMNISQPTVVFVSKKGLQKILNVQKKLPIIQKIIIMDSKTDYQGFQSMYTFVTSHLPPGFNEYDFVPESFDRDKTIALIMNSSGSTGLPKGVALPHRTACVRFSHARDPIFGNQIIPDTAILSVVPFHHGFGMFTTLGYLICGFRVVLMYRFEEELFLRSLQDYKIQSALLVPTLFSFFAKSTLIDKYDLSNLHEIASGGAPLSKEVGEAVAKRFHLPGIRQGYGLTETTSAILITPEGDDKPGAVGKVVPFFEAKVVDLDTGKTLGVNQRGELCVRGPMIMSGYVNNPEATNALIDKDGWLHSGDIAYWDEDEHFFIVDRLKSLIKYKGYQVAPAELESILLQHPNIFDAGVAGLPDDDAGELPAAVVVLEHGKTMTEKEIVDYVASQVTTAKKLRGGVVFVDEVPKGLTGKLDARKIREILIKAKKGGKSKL

The assay has as its target Luciferin 4-monooxygenase (Photinus pyralis) (UniProt P08659). The assay is described as follows: CCTE_Simmons_QuantiLum_inhib_2: CCTE's Firefly Luciferase Inhibition Assay, Simmons Lab (AID 2283767).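 For AC50: potency for inhibitors that lower luciferase luminescence relative to DMSO.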 Here is the method:
CCTE_Simmons_QuantiLum_inhib_2 is a biochemical, single-readout assay that uses purified luciferase enzyme in a cell-free assay.Measurements were taken 0.5 hour after chemical dosing in a 384-well plate.CCTE_Simmons_QuantiLum_inhib_2 is the assay component measured from the CCTE_Simmons_QuantiLum_inhib_2 assay. It is designed to make measurements of enzyme activity, a form of enzyme reporter, as detected with bioluminescence signals by Luciferase-coupled Quantilum levels technology. This is a secondary assay to CCTE_Simmons_AUR_TPO to evaluate nonspecific enzyme inhibition.Data from the assay component CCTE_Simmons_QuantiLum_inhib_2 was analyzed at the endpoint, CCTE_Simmons_QuantiLum_inhib_2, in the positive analysis fitting direction relative to DMSO as the negative control and baseline of activity. Using a type of enzyme reporter, measures of enzyme activity for loss-of-signal activity can be used to understand inhibition of firefly luciferase. This is an assay endpoint to indicate nonspecific protein inhibition for comparison to aeid 1508 for thyroperoxidase inhibition. To generalize the intended target to other relatable targets, this assay endpoint is annotated to the oxidoreductase intended target family, where the subfamily is monooxygenase.
Quanti-Lum recombinant luciferase (Promega; Madison, Wisconsin) was diluted to 76.9 ng/ml with 200mM potassium phosphate buffer supplemented with 1 mg/ml bovine serum albumin and 65ul (5ng recombinant luciferase) per well was dispensed into opaque, white 384-well plates (Greiner, BioExpress) using an automated liquid handler (BioTek MicroFlo) with a plastic 5 ul tubing cassette. Test compounds were administered using the HDRT as described earlier to achieve a 0.5% final DMSO concentration. Microplates were incubated at 37C in the dark for 30min to mimic the AUR-TPO assay conditions. Luciferase detection reagent (25 ul per well; 9.2 mM dithiothreitol, 75uM Coenzyme A, 147uM dATP, 150uM D-luciferin, 8.9 mM Tricine, 297uM (MgCO3)4.Mg(OH)2.5H20, 742uM MgSO4, 27.8uM EDTA, pH 7.8, final assay concentrations) was then added using a BMG Clariostar plate reader equipped with syringe injectors (BMG LabTech; GmbH). Plates were read using a kinetic luminescence protocol (top read) whereby each well was individually injected with luciferase detection reagent immediately prior to measurement. Three biological replicates of technical singles were run for every chemical concentration tested. A titrated range of LUCINH2 served as a positive control on each plate of the luciferase inhibition screening assay. Test chemicals were administered as a titrated series of 8 concentrations from 5 nM up to 87.5 uM [final] for 30 minutes prior to single endpoint detection. Dimethylsulfoxide [DMSO] was used as the vehicle control. Luciferase Inhibitor I [2-(5-(2-Methoxyphenyl)-1,2,4-oxadiazol-3-yl)pyridine] was used as the positive control and was administered as a titrated series of 8 concentrations from 1 nM up to 100 uM [final].
With `Cc1ccc(C(C)C)cc1O`, the result was inactive.

As to `CC(C)=CCCC(C)CC=O` (configuration not stated), the compound was called inactive. On to `CCCCc1ccc(N)cc1`, for which the result was inactive. With `CSc1nc(NC2CC2)nc(NC(C)(C)C)n1`, the compound was classed as inactive. Still for that read-out and setting: the same measure for `c1ccc2[nH]ccc2c1`: “inactive”. In the case of `COc1cc(C(C)(C)C)c(O)c(C(C)(C)C)c1`, the compound was called inactive. `CN(C)c1ccc(O)c2c1C[C@H]1C[C@H]3[C@H](N(C)C)C(=O)C(C(N)=O)=C(O)[C@@]3(O)C(=O)C1=C2O`: the compound was called inactive. A word on the AC50: it is the concentration giving half of the maximal activity seen. For `O=Nc1ccc(Nc2ccccc2)cc1`, the AC50 is 53.8 µM (active). For `CC(C)c1cccc(O)c1`, the compound was called inactive. Same read-out and setting: the same measure for `c1ccc2c(c1)c1cccc3ccc4cccc2c4c31`: “inactive”; for `O=C(Cl)c1cccc(C(=O)Cl)c1`: “inactive”. Take `CCCCCCCCCCCCCCCC(=O)OC[C@H](O)[C@H]1OC(=O)C(O)=C1O`: the call was inactive. Regarding `O=c1cc(-c2ccccc2)oc2cc(O)cc(O)c12`, the AC50 is 5.53 µM (active). In the case of `Cc1ccc(O)c(C(C)(C)C)c1`, the compound was called inactive.

With `COc1ccc(O)cc1`, the outcome was inactive. Same read-out and setting: the same measure for `CC(C)=CCCC(C)=CCCC(C)=CCO`: “inactive”; for `CCCCCCCCCCCCCOS(=O)(=O)O`: “inactive”.
